Assay results published in PubChem BioAssay (EPA / NIEHS).
Active and inactive are the calls of the source. Rule for the calls: active = hit-call score of the fitted dose curve at least 0.9, where 1 is the maximum; inactive = score below 0.9.

What was measured:
[1] = read-out: Thrombomodulin, THBD (gene 7056); assay: BSK_CASM3C_Thrombomodulin: BioMAP Diversity Plus: CASM3C Assay for Thrombomodulin Biomarker Activity (AID 2283051); conditions: primary human coronary artery smooth muscle cells; actives raise or lower the signal;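 note: thrombomodulin protein level measured by ELISA 24 h after dosing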
[2] = read-out: Tissue Factor, F3 (gene 2152); assay: BSK_CASM3C_TissueFactor: BioMAP Diversity Plus: CASM3C Assay for Tissue Factor Biomarker Activity (AID 2283052); conditions: primary human coronary artery smooth muscle cells; actives raise or lower the signal;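 note: cell surface tissue factor protein level read by ELISA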
[3] = read-out: Urokinase-type plasminogen activator receptor (uPAR), PLAUR (gene 5329); assay: BSK_CASM3C_uPAR: BioMAP Diversity Plus: CASM3C Assay for Urokinase-type plasminogen activator receptor (uPAR) Biomarker Activity (AID 2283054); conditions: primary human coronary artery smooth muscle cells; actives raise or lower the signal;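 note: cell-surface uPAR protein level quantified by ELISA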
[4] = read-out: Vascular cell adhesion molecule 1 (VCAM1), VCAM1 (gene 7412); assay: BSK_CASM3C_VCAM1: BioMAP Diversity Plus: CASM3C Assay for Vascular cell adhesion molecule 1 (VCAM1) Biomarker Activity (AID 2283055); conditions: primary human coronary artery smooth muscle cells; actives raise or lower the signal;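 note: VCAM-1 protein level quantified by ELISA on the cells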
[5] = read-out: Collagen III, COL3A1 (gene 1281); assay: BSK_hDFCGF_CollagenIII: BioMAP Diversity Plus: hDFCGF Assay for Collagen III Biomarker Activity (AID 2283056); conditions: primary human foreskin fibroblasts; actives raise or lower the signal
Method in brief: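 Cells: human foreskin fibroblasts, primary. Dosing followed by 24 h incubation, then ELISA for collagen III. Both increases and decreases scored relative to DMSO.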

[6] = read-out: Epidermal growth factor receptor (EGFR), EGFR (gene 1956); assay: BSK_hDFCGF_EGFR: BioMAP Diversity Plus: hDFCGF Assay for Epidermal growth factor receptor (EGFR) Biomarker Activity (AID 2283057); conditions: primary human foreskin fibroblasts; actives raise or lower the signal
Method in brief: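 Primary human foreskin fibroblasts (hDFCGF system), sampled 24 h after dosing; EGFR quantified by ELISA. Bidirectional fit relative to DMSO baseline; SRB total-protein staining in parallel cultures for cytotoxicity.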

[7] = read-out: Interleukin-8 (IL8), CXCL8 (gene 3576); assay: BSK_hDFCGF_IL8: BioMAP Diversity Plus: hDFCGF Assay for Interleukin-8 (IL8) Biomarker Activity (AID 2283058); conditions: primary human foreskin fibroblasts; actives raise or lower the signal
Method in brief: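 IL-8 levels from compound-treated primary human fibroblasts were read by ELISA at 24 h, with DMSO serving as baseline for bidirectional fitting.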

[8] = BSK_hDFCGF_Proliferation: Cell Proliferation Assessment in the BioMAP Diversity Plus: hDFCGF Assay (AID 2283059); conditions: primary human foreskin fibroblasts;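 note: curves fitted for both rise and fall of signal versus DMSO baseline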
Method in brief: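 Sub-confluent human foreskin fibroblast cultures receive test chemical […]. Relative cell number is quantified by sulforhodamine B staining (0.1%, after 10% TCA fixation) at 560 nm, with bidirectional fitting referenced to DMSO.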

[9] = read-out: Macrophage colony-stimulating factor (MCSF), CSF1 (gene 1435); assay: BSK_hDFCGF_MCSF: BioMAP Diversity Plus: hDFCGF Assay for Macrophage colony-stimulating factor (MCSF) Biomarker Activity (AID 2283060); conditions: primary human foreskin fibroblasts; actives raise or lower the signal
Method in brief: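 M-CSF levels, determined by ELISA, are taken at 24 h after dosing human skin fibroblasts. Responses in either direction are fitted with DMSO serving as the baseline.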

[10] = BSK_hDFCGF_SRB: Viability Assessment in the BioMAP Diversity Plus: hDFCGF Assay (AID 2283061); conditions: primary human foreskin fibroblasts;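 note: cells exposed to compound for 24 h before the read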
Method in brief: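 Cells were dosed with test chemical, cultured 24 h, fixed with 10% TCA, then stained with 0.1% SRB and read at 560 nm. The fibroblasts were human foreskin primary cells, and DMSO served as baseline.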

[11] = read-out: TIMP metallopeptidase inhibitor 1 (TIMP1), TIMP1 (gene 7076); assay: BSK_hDFCGF_TIMP1: BioMAP Diversity Plus: hDFCGF Assay for TIMP metallopeptidase inhibitor 1 (TIMP1) Biomarker Activity (AID 2283062); conditions: primary human foreskin fibroblasts; actives raise or lower the signal
Method in brief: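 Fibroblasts from human foreskin are treated with test chemical and harvested at 24 h. TIMP-1 is quantified by ELISA, and gain or loss of signal is scored against DMSO.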

[12] = read-out: Monokine induced gamma interferon (MIG), CXCL9 (gene 4283); assay: BSK_hDFCGF_MIG: BioMAP Diversity Plus: hDFCGF Assay for Monokine induced gamma interferon (MIG) Biomarker Activity (AID 2283063); conditions: primary human foreskin fibroblasts; actives raise or lower the signal
Method in brief: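 MIG signal, determined by ELISA, reflects 24 h chemical exposure of human skin primary fibroblasts. DMSO serves as negative control and baseline.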

[13] = read-out: Matrix Metallopeptidase 1 (MMP1), MMP1 (gene 4312); assay: BSK_hDFCGF_MMP1: BioMAP Diversity Plus: hDFCGF Assay for Matrix Metallopeptidase 1 (MMP1) Biomarker Activity (AID 2283064); conditions: primary human foreskin fibroblasts; actives raise or lower the signal
Method in brief: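 hDFCGF primary fibroblasts (human foreskin); chemical added; 24 h; MMP1 by ELISA; bidirectional fit vs DMSO.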

[14] = read-out: Vascular cell adhesion molecule 1 (VCAM1), VCAM1 (gene 7412); assay: BSK_hDFCGF_VCAM1: BioMAP Diversity Plus: hDFCGF Assay for Vascular cell adhesion molecule 1 (VCAM1) Biomarker Activity (AID 2283065); conditions: primary human foreskin fibroblasts; actives raise or lower the signal;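 for AC50: VCAM-1 protein level quantified by ELISA after 24 h chemical exposure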
Method in brief: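 Cells are dosed, cultured for 24 h, then VCAM-1 is quantified by ELISA; signal increases and decreases are both fitted relative to DMSO.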

[15] = read-out: Intercellular Adhesion Molecule 1 (ICAM1), ICAM1 (gene 3383); assay: BSK_KF3CT_ICAM1: BioMAP Diversity Plus: KF3CT Assay for Intercellular Adhesion Molecule 1 (ICAM1) Biomarker Activity (AID 2283067); conditions: primary human keratinocytes with fibroblasts; actives raise or lower the signal
Method in brief: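 Dose the keratinocyte/fibroblast co-culture, wait 24 h, measure ICAM-1 by ELISA, then fit increases or decreases against DMSO. Cytotoxicity is checked in parallel cultures by SRB total-protein staining.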

[16] = read-out: Interferon-gamma inducible Protein 10 (IP10), CXCL10 (gene 3627); assay: BSK_KF3CT_IP10: BioMAP Diversity Plus: KF3CT Assay for Interferon-gamma inducible Protein 10 (IP10) Biomarker Activity (AID 2283068); conditions: primary human keratinocytes with fibroblasts; actives raise or lower the signal
Method in brief: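 ELISA read-out of IP-10 after 24 h chemical dosing of human skin primary co-culture (keratinocytes, foreskin fibroblasts). Gain or loss of signal relative to DMSO, bidirectional curve fit.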

[17] = BSK_KF3CT_SRB: Viability Assessment in the BioMAP Diversity Plus: KF3CT Assay (AID 2283069); conditions: primary human keratinocytes with fibroblasts;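 note: total protein by sulforhodamine B staining as a cytotoxicity measure; fitted for both signal gain and loss against DMSO baseline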
Method in brief: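 Keratinocytes co-cultured with foreskin fibroblasts (human primary); chemical added, 24 h; fix 10% TCA, stain 0.1% SRB, A560. Bidirectional fit vs DMSO.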

[18] = read-out: Interleukin-1 alpha (IL1a), IL1A (gene 3552); assay: BSK_KF3CT_IL1a: BioMAP Diversity Plus: KF3CT Assay for Interleukin-1 alpha (IL1a) Biomarker Activity (AID 2283070); conditions: primary human keratinocytes with fibroblasts; actives raise or lower the signal
Method in brief: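 Chemicals were dosed onto co-cultured human keratinocytes and foreskin fibroblasts, IL-1a was quantified by ELISA at 24 h, and activity was fitted in both directions relative to DMSO controls.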

[19] = read-out: Plasminogen activator inhibitor-1 (PAI1), SERPINE1 (gene 5054); assay: BSK_hDFCGF_PAI1: BioMAP Diversity Plus: hDFCGF Assay for Plasminogen activator inhibitor-1 (PAI1) Biomarker Activity (AID 2283066); conditions: primary human foreskin fibroblasts; actives raise or lower the signal
Method in brief: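 Human foreskin fibroblast primary cells, 24 h chemical exposure; PAI-1 measured by ELISA. Bidirectional fitting relative to DMSO; parallel cultures stained with SRB for total protein to flag overt cytotoxicity.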

Measured: AC50

c1ccc(C[n+]2cccc3ccccc32)cc1
inactive: [1] | [2] | [3] | [4] | [5] | [6] | [7] | [8] | [9] | [10] | [11] | [12] | [13] | [14] | [15] | [16] | [17] | [18]

CCCCCCCCCCCO
inactive: [1] | [2] | [3] | [4] | [6] | [11] | [13] | [14] | [15] | [16] | [17] | [18]
active: [7] 32.4 µM | [8] 20 µM | [9] 29.8 µM | [10] 30 µM | [12] 32.1 µM

O=C1CCC(C2CCCCC2)CC1
inactive: [1] | [2] | [3] | [4] | [12] | [15] | [17] | [18]
active: [6] 29.9 µM | [7] 32.5 µM | [8] 19.5 µM | [9] 29.8 µM | [10] 34.4 µM | [11] 32.7 µM | [13] 33.3 µM | [14] 31.6 µM | [19] 31.7 µM | [16] 31.5 µM

CCCCCCCCCC(=O)O
inactive: [1] | [2] | [3] | [4] | [6] | [7] | [8] | [9] | [10] | [11] | [12] | [13] | [14] | [19] | [15] | [16] | [17] | [18]

CCN(CC)C(=O)c1cc(S(=O)(=O)Cc2ccccc2)c(N2CCC(c3ccccc3)CC2)cc1N(CC)CCN(C)C
active: [2] 29.8 µM | [3] 20.4 µM | [8] 5.9 µM | [9] 18.7 µM | [17] 28 µM
inactive: [1] | [4] | [6] | [7] | [10] | [11] | [12] | [13] | [14] | [15] | [16] | [18]

CC1=CC(=O)/C(=C(/C)O)C(=O)O1
inactive: [1] | [2] | [3] | [4] | [6] | [7] | [8] | [9] | [10] | [11] | [12] | [13] | [14] | [15] | [16] | [17] | [18]
